Source: PubChem BioAssay (EPA / NIEHS)
Calls of active or inactive are those of the source. The calls were made as follows: active = hit-call score of the fitted dose curve at least 0.9, where 1 is the maximum; inactive = score below 0.9.

Assays:
Details in all cases: mRNA level, 48 h; actives raise or lower the signal
MYC, MYC (gene 4609) = test: LTEA_HepaRG_MYC: Life Technologies and Expression Analysis (LTEA) Assay for MYC using HepaRG (AID 2283518)
Summary of the method: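 Differentiated human HepaRG cells, plated 48 h then switched to serum-free induction medium, were exposed in duplicate for 48 h to 8-point half-log series up to 100 uM in 0.5% DMSO. MYC mRNA measured by qRT-PCR, normalized to ACTB/GAPDH/POLR2A.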

[1] = read-out: matrix metalloproteinase-3 (MMP3), MMP3 (gene 4314); test: LTEA_HepaRG_MMP3: Life Technologies and Expression Analysis (LTEA) Assay for matrix metalloproteinase-3 (MMP3) using HepaRG (AID 2283519)
Summary of the method: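 qRT-PCR read-out of MMP3 mRNA (normalised to three housekeeping genes) in HepaRG liver cells after 48 h chemical exposure; 8-point half-log series, top 100 uM, 0.5% DMSO vehicle. Bidirectional curve fitting against DMSO baseline.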

[2] = read-out: Paternally Expressed 10 (PEG10), PEG10 (gene 23089); test: LTEA_HepaRG_PEG10: Life Technologies and Expression Analysis (LTEA) Assay for Paternally Expressed 10 (PEG10) using HepaRG (AID 2283520);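 as to AC50: PEG10 transcript by qRT-PCR normalised to ACTB GAPDH and POLR2A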
Summary of the method: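 After 48 h exposure of differentiated HepaRG cells (0.5% DMSO vehicle, eight concentrations up to 100 uM, duplicates), PEG10 mRNA was measured by TaqMan qRT-PCR. Values were normalised to endogenous control genes and analysed bidirectionally against vehicle.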

[3] = read-out: Nuclear factor NF-kappa-B p105 subunit (Homo sapiens) (UniProt P19838); test: LTEA_HepaRG_NFKB1: Life Technologies and Expression Analysis (LTEA) Assay for Nuclear Factor Kappa B Subunit 1 (NFKB1) using HepaRG (AID 2283521)
Summary of the method: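 Differentiated human HepaRG cells in serum-free induction medium with 0.5% DMSO were exposed for 48 h to eight half-log concentrations, top 100 uM, in duplicate. NFKB1 mRNA measured by Fluidigm TaqMan qRT-PCR, normalised to ACTB, GAPDH and POLR2A; bidirectional fit versus DMSO.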

[4] = read-out: Protein phosphatase 2A (PPP2R4), PTPA (gene 5524); test: LTEA_HepaRG_PPP2R4: Life Technologies and Expression Analysis (LTEA) Assay for Protein phosphatase 2A (PPP2R4) using HepaRG (AID 2283522)
Summary of the method: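 Using HepaRG cultures maintained in 0.5% DMSO, chemicals are tested 48 h at up to 100 uM in duplicate. Induction or suppression of PPP2R4 mRNA, measured by qRT-PCR, is fitted bidirectionally against the vehicle baseline.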

[5] = read-out: Phosphatase and tensin (PTEN), PTEN (gene 5728); test: LTEA_HepaRG_PTEN: Life Technologies and Expression Analysis (LTEA) Assay for Phosphatase and tensin (PTEN) using HepaRG (AID 2283523)
Summary of the method: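 HepaRG, 48 h exposure, 8-pt half-log series from 100 uM top, 0.5% DMSO vehicle, duplicates. Readout: Fluidigm qRT-PCR of PTEN transcript; housekeeping normalization (ACTB, GAPDH, POLR2A). Gain or loss fitted relative to DMSO baseline.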

[6] = read-out: solute carrier (SLC22A1), SLC22A1 (gene 6580); test: LTEA_HepaRG_SLC22A1: Life Technologies and Expression Analysis (LTEA) Assay for solute carrier (SLC22A1) using HepaRG (AID 2283524)
Summary of the method: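 qRT-PCR readout (TaqMan, Fluidigm arrays) of SLC22A1 transcript, normalized to three housekeeping genes; bidirectional curve fit relative to 0.5% DMSO vehicle. Differentiated human HepaRG cells, 48 h chemical exposure, top concentration 100 uM, half-log steps, eight points.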

[7] = read-out: Pyruvate Dehydrogenase Kinase 4 (PDK4), PDK4 (gene 5166); test: LTEA_HepaRG_PDK4: Life Technologies and Expression Analysis (LTEA) Assay for Pyruvate Dehydrogenase Kinase 4 (PDK4) using HepaRG (AID 2283525)
Summary of the method: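 HepaRG (human liver line), 48 h chemical exposure, 8-pt half-log CRC top 100 uM, 0.5% DMSO vehicle, duplicates. Readout: TaqMan qRT-PCR of PDK4 mRNA, housekeeping-normalized; gain/loss fit relative to DMSO baseline.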

[8] = read-out: NAD(P)H dehydrogenase [quinone] 1 (NQO1), NQO1 (gene 1728); test: LTEA_HepaRG_NQO1: Life Technologies and Expression Analysis (LTEA) Assay for NAD(P)H dehydrogenase [quinone] 1 (NQO1) using HepaRG (AID 2283526)
Summary of the method: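 In this assay, gene expression is read by qRT-PCR after 48 h exposure of HepaRG cells to eight concentrations (max 100 uM, half-log) in 0.5% DMSO. Each chemical runs in duplicate, and activity is scored relative to vehicle.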

[9] = read-out: succinate dehydrogenase complex iron sulfur subunit B (SDHB), SDHB (gene 6390); test: LTEA_HepaRG_SDHB: Life Technologies and Expression Analysis (LTEA) Assay for succinate dehydrogenase complex iron sulfur subunit B (SDHB) using HepaRG (AID 2283528)
Summary of the method: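 HepaRG cells (~100,000/well, plated 48 h) exposed in duplicate for 48 h in serum-free induction medium to 8-point half-log series from 100 uM in 0.5% DMSO; mRNA by qRT-PCR normalised to ACTB, GAPDH, POLR2A; bidirectional fit versus DMSO.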

[10] = read-out: Signal transducer and activator of transcription 3 (Homo sapiens) (UniProt P40763); test: LTEA_HepaRG_STAT3: Life Technologies and Expression Analysis (LTEA) Assay for Signal transducer and activator of transcription (STAT3) using HepaRG (AID 2283529)
Summary of the method: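 HepaRG, 48 h exposure, 8-pt half-log series (top 100 uM), 0.5% DMSO vehicle, duplicates. Readout: STAT3 transcript by Fluidigm qRT-PCR, housekeeping-normalized; bidirectional fit vs DMSO baseline.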

[11] = read-out: solute carrier (SLCO1B1), SLCO1B1 (gene 10599); test: LTEA_HepaRG_SLCO1B1: Life Technologies and Expression Analysis (LTEA) Assay for solute carrier (SLCO1B1) using HepaRG (AID 2283530)
Summary of the method: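 Differentiated human HepaRG cells, plated 48 h, switched to serum-free induction medium and exposed in duplicate for 48 h to 8 half-log concentrations (top 100 uM) in 0.5% DMSO. SLCO1B1 mRNA by TaqMan qRT-PCR, normalized to ACTB/GAPDH/POLR2A.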

[12] = read-out: sulfotransferase 2A1 (SULT2A1), SULT2A1 (gene 6822); test: LTEA_HepaRG_SULT2A1: Life Technologies and Expression Analysis (LTEA) Assay for sulfotransferase 2A1 (SULT2A1) using HepaRG (AID 2283531)
Summary of the method: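 Differentiated human HepaRG cells in serum-free induction medium were exposed for 48 h to eight half-log concentrations (top 100 uM, 0.5% DMSO). SULT2A1 mRNA was measured by qRT-PCR, normalized to ACTB, GAPDH and POLR2A, and fitted bidirectionally against DMSO.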

[13] = read-out: Transforming Growth Factor (TGFA), TGFA (gene 7039); test: LTEA_HepaRG_TGFA: Life Technologies and Expression Analysis (LTEA) Assay for Transforming Growth Factor (TGFA) using HepaRG (AID 2283532)
Summary of the method: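 qRT-PCR read-out of TGFA transcript, normalized to three housekeeping genes, fitted bidirectionally against 0.5% DMSO baseline. Human HepaRG cultures received chemicals for 48 h at eight half-log concentrations, top 100 uM.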

TIMP1, TIMP1 (gene 7076) = test: LTEA_HepaRG_TIMP1: Life Technologies and Expression Analysis (LTEA) Assay for TIMP1 using HepaRG (AID 2283534)
Summary of the method: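 Differentiated human HepaRG cells in serum-free induction medium were exposed 48 h to chemicals (8 half-log concentrations, top 100 uM, 0.5% DMSO). TIMP1 mRNA was quantified by TaqMan qRT-PCR, normalized to ACTB/GAPDH/POLR2A; bidirectional fit versus DMSO.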

[14] = read-out: Tumor necrosis factor receptor 1 (TNFRSF1A), TNFRSF1A (gene 7132); test: LTEA_HepaRG_TNFRSF1A: Life Technologies and Expression Analysis (LTEA) Assay for Tumor necrosis factor receptor 1 (TNFRSF1A) using HepaRG (AID 2283535)
Summary of the method: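 Differentiated human HepaRG cells were exposed in duplicate for 48 h in serum-free induction medium to eight concentrations (top 100 uM, half-log steps, 0.5% DMSO). TNFRSF1A mRNA was quantified by qRT-PCR, normalized to ACTB, GAPDH and POLR2A, then fitted bidirectionally against DMSO.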

[15] = read-out: matrix metalloproteinase-10 (MMP10), MMP10 (gene 4319); test: LTEA_HepaRG_MMP10: Life Technologies and Expression Analysis (LTEA) Assay for matrix metalloproteinase-10 (MMP10) using HepaRG (AID 2283517)
Summary of the method: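 Transcript levels come from Fluidigm qRT-PCR normalized to three housekeeping genes, with curves fitted bidirectionally against 0.5% DMSO. Human HepaRG cells were dosed for 48 hours at concentrations up to 100 uM.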

[16] = read-out: Nuclear factor erythroid 2-related factor 2 (Homo sapiens) (UniProt Q16236); test: LTEA_HepaRG_NFE2L2: Life Technologies and Expression Analysis (LTEA) Assay for Nuclear factor erythroid 2-related factor 2 (NFE2L2) Transcription Factor using HepaRG (AID 2283527);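 also: TaqMan qRT-PCR transcript level normalised to ACTB GAPDH and POLR2A housekeeping genes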
Summary of the method: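 HepaRG, 48 h dosing, 8-pt half-log series from 100 uM in 0.5% DMSO, duplicates. Read-out: NFE2L2 mRNA by qRT-PCR (ACTB/GAPDH/POLR2A normalization). Bidirectional curve fit vs DMSO baseline.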

[17] = read-out: Transforming Growth Factor (TGFB1), TGFB1 (gene 7040); test: LTEA_HepaRG_TGFB1: Life Technologies and Expression Analysis (LTEA) Assay for Transforming Growth Factor (TGFB1) Transporter using HepaRG (AID 2283533)
Summary of the method: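 Differentiated human HepaRG cells in serum-free induction medium were exposed in duplicate for 48 h to eight concentrations (top 100 uM, half-log steps, 0.5% DMSO). TGFB1 mRNA was quantified by qRT-PCR, normalized to ACTB, GAPDH, POLR2A, and fitted bidirectionally against DMSO.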

Measured: AC50

Chain of Signal transducer and activator of transcription 3 (Homo sapiens) (P40763 whole entry, looked up): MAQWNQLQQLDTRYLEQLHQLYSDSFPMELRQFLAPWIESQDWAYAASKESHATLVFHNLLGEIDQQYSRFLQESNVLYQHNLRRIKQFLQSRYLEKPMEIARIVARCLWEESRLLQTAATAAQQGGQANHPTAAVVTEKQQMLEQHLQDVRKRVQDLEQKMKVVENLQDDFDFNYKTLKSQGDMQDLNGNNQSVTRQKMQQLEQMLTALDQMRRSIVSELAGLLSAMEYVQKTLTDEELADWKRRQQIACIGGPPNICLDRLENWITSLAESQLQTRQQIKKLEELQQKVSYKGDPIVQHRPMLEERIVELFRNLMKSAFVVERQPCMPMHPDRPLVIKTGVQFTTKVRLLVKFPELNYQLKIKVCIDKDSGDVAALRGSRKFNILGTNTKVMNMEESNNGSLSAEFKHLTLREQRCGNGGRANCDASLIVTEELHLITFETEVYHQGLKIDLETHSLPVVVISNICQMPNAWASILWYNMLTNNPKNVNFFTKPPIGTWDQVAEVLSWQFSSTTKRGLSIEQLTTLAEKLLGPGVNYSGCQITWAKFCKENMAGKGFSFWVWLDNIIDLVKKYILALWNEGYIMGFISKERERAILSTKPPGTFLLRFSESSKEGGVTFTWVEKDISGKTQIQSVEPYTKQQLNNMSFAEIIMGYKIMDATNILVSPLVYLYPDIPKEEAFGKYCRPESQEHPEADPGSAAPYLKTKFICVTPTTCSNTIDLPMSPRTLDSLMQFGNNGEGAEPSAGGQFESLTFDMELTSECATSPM
Chain of Nuclear factor erythroid 2-related factor 2 (Homo sapiens) (Q16236 whole entry, looked up): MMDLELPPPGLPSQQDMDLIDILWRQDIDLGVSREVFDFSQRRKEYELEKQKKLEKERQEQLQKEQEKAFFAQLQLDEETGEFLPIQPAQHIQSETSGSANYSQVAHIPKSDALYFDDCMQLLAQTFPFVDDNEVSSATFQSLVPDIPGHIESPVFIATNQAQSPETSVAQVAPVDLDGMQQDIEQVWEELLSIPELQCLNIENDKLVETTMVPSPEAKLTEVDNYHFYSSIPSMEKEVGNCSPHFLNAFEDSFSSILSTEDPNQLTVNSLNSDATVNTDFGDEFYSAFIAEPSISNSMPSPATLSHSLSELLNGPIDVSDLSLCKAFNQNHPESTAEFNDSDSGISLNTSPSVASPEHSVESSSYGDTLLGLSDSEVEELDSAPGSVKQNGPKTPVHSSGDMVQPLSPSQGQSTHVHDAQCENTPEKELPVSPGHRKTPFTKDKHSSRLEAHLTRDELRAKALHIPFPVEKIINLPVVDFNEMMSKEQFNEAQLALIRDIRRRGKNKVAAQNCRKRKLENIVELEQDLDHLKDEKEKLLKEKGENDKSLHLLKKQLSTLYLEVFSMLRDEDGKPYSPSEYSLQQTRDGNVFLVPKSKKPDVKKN
Chain of Nuclear factor NF-kappa-B p105 subunit (Homo sapiens) (P19838 whole entry, looked up): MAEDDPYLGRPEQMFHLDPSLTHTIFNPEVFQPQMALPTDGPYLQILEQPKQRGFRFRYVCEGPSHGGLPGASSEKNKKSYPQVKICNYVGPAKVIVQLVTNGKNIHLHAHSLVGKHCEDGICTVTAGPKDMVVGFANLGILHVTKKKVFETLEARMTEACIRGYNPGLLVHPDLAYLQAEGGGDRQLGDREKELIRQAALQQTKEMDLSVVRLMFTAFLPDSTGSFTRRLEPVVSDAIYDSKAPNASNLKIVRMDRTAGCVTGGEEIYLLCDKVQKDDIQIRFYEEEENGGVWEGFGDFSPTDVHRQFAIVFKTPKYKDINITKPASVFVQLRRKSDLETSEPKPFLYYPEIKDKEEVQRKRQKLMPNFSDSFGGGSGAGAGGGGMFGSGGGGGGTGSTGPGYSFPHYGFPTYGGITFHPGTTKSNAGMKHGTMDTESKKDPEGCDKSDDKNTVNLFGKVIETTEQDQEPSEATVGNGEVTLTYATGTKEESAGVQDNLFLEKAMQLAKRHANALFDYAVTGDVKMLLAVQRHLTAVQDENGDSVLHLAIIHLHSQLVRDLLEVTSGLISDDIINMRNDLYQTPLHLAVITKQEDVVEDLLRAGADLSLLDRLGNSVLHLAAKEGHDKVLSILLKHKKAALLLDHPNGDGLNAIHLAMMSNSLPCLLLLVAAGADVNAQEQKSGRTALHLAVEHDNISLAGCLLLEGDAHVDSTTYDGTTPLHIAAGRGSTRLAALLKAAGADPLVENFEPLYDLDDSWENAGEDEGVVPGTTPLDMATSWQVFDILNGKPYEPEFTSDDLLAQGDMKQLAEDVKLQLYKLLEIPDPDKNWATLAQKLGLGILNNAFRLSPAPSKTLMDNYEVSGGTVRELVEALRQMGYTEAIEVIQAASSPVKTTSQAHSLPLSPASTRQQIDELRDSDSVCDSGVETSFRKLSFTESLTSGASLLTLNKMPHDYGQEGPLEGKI

Cc1occc(=O)c1O
not listed: [15] | [16] | [17]
inactive: all other assays above

CCCC[C@H]1CN(CC2CCOCC2)C(=O)OC12CCN(C1(C)CCN(C(=O)c3c(C)ncnc3C)CC1)CC2
not listed: [3] | [17]
inactive: all other assays above

O=C(Oc1ccccc1)c1cccc(C(=O)Oc2ccccc2)c1
not listed: [3]
inactive: all other assays above

Oc1ccccc1O
not listed: [3]
inactive: all other assays above

Nc1nc(=S)c2[nH]cnc2[nH]1
active: MYC, MYC (gene 4609) 11.4 µM | [2] 7.2 µM | [11] 11.4 µM | [12] 11.4 µM
not listed: [3] | [6] | [16]
inactive: all other assays above

NC1CCCCC1
not listed: [3] | [17]
inactive: all other assays above

O=C(N[C@@H](c1ccccc1)[C@@H]1CCCCN1)c1cccc(C(F)(F)F)c1Cl
active: [15] 35 µM | MYC, MYC (gene 4609) 50 µM | [1] 87.1 µM | [2] 50 µM | [4] 89.5 µM | [5] 75.2 µM | [6] 40.5 µM | [7] 50 µM | [9] 91.4 µM | [10] 80.3 µM | [11] 37.1 µM | [12] 78.9 µM | [17] 82.3 µM | [14] 82.2 µM
inactive: [3] | [8] | [13] | TIMP1, TIMP1 (gene 7076)

Cc1c(C)c2c(c(C)c1O)CCC(C)(COc1ccc(CC3SC(=O)NC3=O)cc1)O2 (stereo unspecified)
active: [15] 48.5 µM | [2] 91.5 µM | [3] 77 µM | [11] 24.7 µM | [12] 93.4 µM | TIMP1, TIMP1 (gene 7076) 50 µM
not listed: [6] | [16] | [17]
inactive: all other assays above
